# Compound activity as filed in PubChem BioAssay.
# BoNT-A LC inh2 – blocks Botulinum neurotoxin A light chain protease | multiplex microsphere protease substrate cleavage, flow cytometry | inhibition, % at 10 µM | actives 0.17% (n = 360,000); further: plate controls were buffer without enzyme for full effect and enzyme alone for no effect
# Anthrax LF prot – blocks Bacillus anthracis lethal factor protease | P15917 | multiplex microsphere protease cleavage assay, LF | inhibition, % at 10 µM | actives 0.12% (n = 360,000) | AID 588501; further: plate controls were buffer without enzyme for full effect and enzyme alone for no effect
# Target sequence (P15917 whole entry, looked up): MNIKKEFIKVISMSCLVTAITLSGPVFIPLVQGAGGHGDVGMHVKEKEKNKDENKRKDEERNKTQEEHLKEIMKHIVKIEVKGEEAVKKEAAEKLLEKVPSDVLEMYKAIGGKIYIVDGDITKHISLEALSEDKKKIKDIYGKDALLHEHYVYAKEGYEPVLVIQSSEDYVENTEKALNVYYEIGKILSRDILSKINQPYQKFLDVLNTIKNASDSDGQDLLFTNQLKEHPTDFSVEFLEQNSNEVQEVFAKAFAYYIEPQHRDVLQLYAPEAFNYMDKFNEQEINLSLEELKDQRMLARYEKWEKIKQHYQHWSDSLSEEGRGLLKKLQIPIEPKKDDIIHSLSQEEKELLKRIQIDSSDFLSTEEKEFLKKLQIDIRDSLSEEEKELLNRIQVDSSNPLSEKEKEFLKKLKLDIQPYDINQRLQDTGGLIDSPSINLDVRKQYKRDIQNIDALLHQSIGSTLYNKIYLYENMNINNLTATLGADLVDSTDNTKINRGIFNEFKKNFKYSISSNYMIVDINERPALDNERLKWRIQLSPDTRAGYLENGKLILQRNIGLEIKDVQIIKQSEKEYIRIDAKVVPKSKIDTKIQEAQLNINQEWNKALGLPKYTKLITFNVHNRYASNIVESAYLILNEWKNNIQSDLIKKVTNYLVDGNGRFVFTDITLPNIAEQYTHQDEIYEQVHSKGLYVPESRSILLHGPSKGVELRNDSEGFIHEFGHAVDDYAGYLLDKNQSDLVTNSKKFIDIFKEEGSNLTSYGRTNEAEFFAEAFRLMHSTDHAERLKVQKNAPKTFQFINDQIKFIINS
# Bead autofluor – flagged as autofluorescent in microsphere protease counterscreen; compound autofluorescence counterscreen, microsphere flow cytometry; stronger effect = higher value; fluorescence intensity (concentration not given with the values); actives 3.1% (n = 360,000); in the data active means fluorescence intensity above about 16000; inconclusive means no clear call, values can overlap the other calls
# BoNT-F LC inh – BoNT F light chain protease inhibition | Multiplex microsphere protease cleavage assay, flow cytometry | inhibition, % at 10 µM | actives 0.22% (n = 360,000) | AID 588497; in the data active means inhibition above about 35%, passing the limit was not always enough; inconclusive means no clear call, values can overlap the other calls; further: plate controls were buffer without enzyme for full effect and enzyme alone for no effect
# Active calls of the source: *; ? = inconclusive. In the library only some 3.5% were active in any assay of this set; here they are far more common. Unless noted, no stated cut-off is given here; in the data, active means inhibition above about 30%; inconclusive means no clear call, values can overlap the other calls; inactive means below that.
SMILES,BoNT-A LC inh2,Anthrax LF prot,Bead autofluor,BoNT-F LC inh
O=C(Nc1ccc2c(c1)OCO2)c1ccc([N+](=O)[O-])cc1[N+](=O)[O-],-5.0,-4.8,3511,-12.2
O=C(NCc1ccccc1Cl)C1CCN(S(=O)(=O)N2CCCCCC2)CC1,-2.8,-0.5,17397*,-3.9
CCN(CC)S(=O)(=O)c1csc(C(=O)OCC(=O)c2ccccc2)c1,-1.9,-4.4,17304*,-1.2
COC(=O)c1ccc(NC(=O)CSCc2ccccc2C)cc1,2.2,-2.9,22086*,3.0
COc1cc2nc(C3CC3)n(NC(=O)c3ccc(F)cc3)c(=O)c2cc1OC,?,-0.9,24457*,-3.1
O=C(Nc1ccc(Cl)cc1)N1CCC(c2ccccc2)C1 (stereo not drawn),-0.4,-2.7,4744,-10.4
CC(=O)Oc1ccc(N2C(=O)CCC2=O)cc1,1.2,9.1,3030,?
Cc1[nH]c(=S)c(C#N)c2c1CCCC2,0.9,2.8,3389,4.4
C=C(C)C1CC=C(C)/C(=N/NC(=O)c2ccc(NC(=O)CC)cc2)C1 (stereo not drawn),?,-0.5,17225*,-8.0
CCCCNC(=O)C1(C)CCCCN1C(=O)c1cc(-c2ccccc2)cs1 (stereo not drawn),0.1,-0.4,3593,-1.7
Cn1cc(/C=C/C(=O)c2ccccc2)c2ccccc21,1.0,3.1,6455,-2.6
CCOCCCNC(=O)c1ccc(N(C)S(=O)(=O)c2ccc(OC)cc2)cc1,-0.3,1.6,11197,0.6
CCOC(=O)c1ccccc1NC(=O)COC(=O)CCC1CCCC1,0.3,1.8,3195,-5.6
COc1cccc(C=NNc2nc3ccccc3s2)c1OC,-0.1,-11.0,3553,0.9
CCOc1cc(C(=O)Nc2cc(C)ccn2)cc(OCC)c1OCC,-0.5,-7.9,9836,-2.4
O=C(NC1CCN(C(=O)Nc2ccc(F)cc2)CC1)c1ccc(F)cc1,0.2,-0.3,5199,-1.8
CCOC(=O)c1nn(-c2ccccc2)c(=O)cc1SC(C)CC (stereo not drawn),-2.1,0.3,23432*,-3.0
O=C(NCC1CCCO1)C(=O)NCC(c1ccco1)N1CCN(c2ccccc2F)CC1 (stereo not drawn),-2.3,0.3,3104,-16.8
CCCCCn1c(SCc2ccncc2)nc2cc(C(=O)NCc3ccco3)ccc2c1=O,?,-8.7,19744*,2.3
COc1ccc(S(=O)(=O)Nc2ccc(NC(C)=O)cc2)cc1,-4.5,-2.5,23841*,-6.0
CCOc1cc(S(=O)(=O)NCc2ccccc2)c(OCC)cc1-n1cnnn1,?,-2.5,21889*,5.0
Cc1ccccc1NS(=O)(=O)c1cc(C(=O)NCc2ccco2)ccc1C,0.0,3.5,7208,10.3
CCCCOc1ncnc2c1[nH]c1ccc(OCC)cc12,1.5,-0.5,18958*,1.3
CCN(C(=O)COC(=O)c1ccc2c(c1)OCO2)c1c(N)n(Cc2ccccc2)c(=O)[nH]c1=O,-5.1,3.9,6622,-5.1
O=S(=O)(c1ccc(OCC2CO2)cc1)c1ccc(OCC2CO2)cc1 (stereo not drawn),0.8,-0.8,1920,3.3
SMILES,BoNT-A LC inh2,Anthrax LF prot,Bead autofluor,BoNT-F LC inh
Cc1cc(Oc2ccccc2)nc(SCC(=O)Nc2ccc(Cl)cc2Cl)n1,?,-2.1,18063*,-11.2
O=C(c1cccc(F)c1)N1CCN(S(=O)(=O)c2ccc(C(F)(F)F)cc2)CC1,?,0.2,22916*,2.2
Cc1cc2cc(CN(Cc3ccco3)S(=O)(=O)c3c(C)ccc4nsnc34)c(=O)[nH]c2cc1C,?,0.6,20470*,-1.5
COCCNC(=O)NC(=O)CSc1nc(C)c(C)c(C)n1,0.2,4.7,4498,0.3
O=C(NCc1ccco1)c1ccc2c(=O)n(Cc3ccco3)c(SCC(=O)N3CCCC3)nc2c1,-0.7,-1.1,21141*,0.2
Brc1ccc(-c2noc3c2-c2nc(-c4ccccc4)sc2CC3)cc1,0.3,4.5,3693,3.3
CCN(CC)c1ccc(NC(=O)c2ccc(Br)o2)c(C)c1,-0.9,-2.6,20876*,-2.7
Cc1cccc(S(=O)(=O)c2c(N)n(/N=C/c3ccccc3)c3nc4ccccc4nc23)c1,-0.5,-0.4,16348*,-1.6
Cc1ccc(NC(=O)CSc2nnc(C3CC3)n2N)cc1S(=O)(=O)N1CCOCC1,0.3,1.5,3802,-1.2
O=C(c1cnc2ccccn2c1=O)N1CCCc2ccccc21,8.7,-5.8,17332*,9.9
COc1ccc(S(=O)(=O)Nc2cc(C(=O)NCCC(C)C)ccc2N2CCOCC2)cc1,-0.8,0.1,23444*,-2.7
CCCCC(=O)OCc1cn(-c2ccc(Cl)cc2)nn1,1.1,-0.8,22405*,-0.3
CC(=O)Oc1ccc(/C=c2\sc3ncnn3c2=O)cc1,0.5,-2.9,22478*,2.1
CC(C)n1nc(C(=O)Nc2ccc3c(c2)OCO3)c2ccccc2c1=O,-0.1,-5.2,3871,-6.4
